Screening data from PubChem.
UHRF1 MBD2 ctr: UHRF1 methyl-DNA binding inhibition; inhibition, % at 4.4 µM; AID 687016; 370,000 compounds, 0.75% hits; Q96T88; UHRF1 binding to methylated oligo, TR-FRET; in the data active = inhibition above about 21%;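 note: UHRF1 SRA domain binding a hemimethylated CpG hairpin DNA probe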
LEDGF integ inh: blocks HIV-1 LEDGF/p75-dependent DNA integration | AID 743269 | inhibition, % at 3.7 µM | TR-FRET IN-LEDGF/p75 DNA integration, Eu/Cy5 | 370,000 compounds, 0.64% hits;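 active = inhibition above the screen-wide mean plus 3 SD, cut at about 13% in these data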;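 note: signal is the Cy5 over europium emission ratio at 671 and 618 nm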
PG9 binder: binds the HIV-1 gp120 antibody PG9; TR-FRET gp120-PG9 antibody binding; 360,000 compounds, 0.43% hits; inhibition, % at 6.7 µM; in the data active = inhibition above about 8.5%
MBD2 inh: blocks human MBD2 binding to methylated DNA | Q9UBB5 | TR-FRET, MBD2 binding to methylated oligonucleotide | inhibition, % at 4.4 µM | 370,000 compounds, 0.31% hits | AID 686964; in the data active = inhibition above about 13%
DNMT1 inh: inhibitors of human DNMT1. DNMT1 molecular beacon, Hinp1I cleavage, fluorescence. P26358. inhibition (reported as % activation of signal), % at 10 µM. AID 588458. 360,000 compounds, 0.83% hits; in the data active = inhibition above about 50%
rCAG RNA binder: binds r(CAG) RNA repeats | r(CAG) RNA repeat, TO-PRO-1 dye displacement fluorescence | inhibition, % at 3 µM | 370,000 compounds, 1.3% hits | AID 651821;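 active = inhibition above the plate cutoff, the mean of all test compounds on that plate plus 3 SD, cut at about 35% in these data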;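 note: higher means more dye released from RNA so lower well fluorescence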
IN multimer up: activates HIV-1 integrase multimerization in LEDGF counter-screen; shares compounds with LEDGF integ inh; TR-FRET HIV-1 integrase multimerization, biochemical; activation, % at 7.7 µM; 2,000 compounds, 17% hits; in the data active = activation above about 8.9%
TR-FRET interf: TR-FRET optical interference, LEDGF/p75 integration counter-screen | inhibition, % at 7.7 µM | TR-FRET optical interference counterscreen, HIV-1 IN multimerization | 2,000 tested, under 10 active | AID 1053135 | shares compounds with LEDGF integ inh;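 active = inhibition above the mean over all tested compounds plus 3 SD, which no compound reached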
IN-LEDGF confirm: confirmation of HIV-1 LEDGF/p75-dependent integration inhibitors; AID 1053136; shares compounds with LEDGF integ inh; 2,000 compounds, 36% hits; inhibition, % at 3.7 µM; TR-FRET LEDGF/p75-dependent HIV-1 integration, biochemical; in the data active = inhibition above about 14%
Hits are given with their value; - = inactive; . = no result shown. Only some compounds are listed: those with a hit (about 3.5% of all), similar ones and a draw of the others.

SMILES	UHRF1 MBD2 ctr	LEDGF integ inh	PG9 binder	MBD2 inh	DNMT1 inh	rCAG RNA binder	IN multimer up	TR-FRET interf	IN-LEDGF confirm
CCCCN1C(=O)C(=Nc2cccc3cnccc23)c2ccccc21	-	16	-	-	-	-	-	-	23
Cc1cc(Br)cc(C=Nc2ccc(N3CCOCC3)cc2)c1O	-	26	-	-	-	-	-	-	17
COc1cc(-c2cccs2)cc(=O)c2c(C)oc(C)c12	-	17	-	-	71	-	-	-	-
Cc1ccc(NC(=O)[C@H](NC(=O)[C@@H]2Cc3ccccc3CN2)c2ccccc2)c(C)c1	-	-	-	-	-	-	.	.	.
CCC(=O)Nc1nnc(S(=O)(=O)N2CCCC2)s1	-	14	-	-	-	-	-	-	-
Oc1cc(CNC2CCCCC2)c(O)cc1CNC1CCCCC1	-	14	-	-	-	-	-	-	24
CC1=CC(=O)Nc2cncnc2N1	-	-	-	-	-	-	.	.	.
Oc1ccc(C=Nc2ccc(N3CCOCC3)cc2)c(O)c1	-	19	-	-	-	-	19	-	23
CCCSC1=C(C#N)C(c2cccs2)C(C(=O)Nc2ccccc2)=C(C)N1 (stereo unspecified)	-	-	-	-	-	-	.	.	.
Oc1ccc(N=Nc2cccc(C(F)(F)F)c2)cc1C=Nc1ccc(N2CCOCC2)cc1	-	14	-	-	-	-	-	-	14
Cc1ccccc1CN1CCCCC(NC(=O)c2ccc(-c3ccccc3)cc2)C1=O (stereo unspecified)	-	-	.	-	.	-	.	.	.
Cc1ccc(S(=O)(=O)N(C)c2ccccc2C(=O)Nc2c(F)cccc2F)cc1	-	36	-	-	-	-	-	-	-
